# GPR7 antag = human neuropeptides B/W receptor 1 antagonism; actives 1.1% (n = 290,000); AID 1861; inhibition, % at 4.4 µM; GPR7-expressing cells, fluorescence antagonist assay; in the data active means inhibition above about 16%, passing the limit was not always enough;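 further: cells stimulated with the agonist NPW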
# Target sequence (P48145 whole entry, looked up): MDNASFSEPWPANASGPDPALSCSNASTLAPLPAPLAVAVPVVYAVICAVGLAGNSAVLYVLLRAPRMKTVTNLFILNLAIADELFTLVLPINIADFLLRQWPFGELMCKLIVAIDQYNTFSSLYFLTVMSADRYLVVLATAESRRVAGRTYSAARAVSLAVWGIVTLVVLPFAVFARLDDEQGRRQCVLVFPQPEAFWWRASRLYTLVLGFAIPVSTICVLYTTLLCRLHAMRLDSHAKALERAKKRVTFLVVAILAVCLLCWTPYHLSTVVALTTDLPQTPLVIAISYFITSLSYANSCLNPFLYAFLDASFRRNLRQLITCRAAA
# Ba/F3 V617F tox = reduce viability of Ba/F3 cells dependent on JAK2V617F; Ba/F3 EpoR-JAK2V617F viability, ATP luminescence; inhibition, % at 5.6 µM; actives 1.1% (n = 220,000);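 active means inhibition above the campaign mean plus 3 SD over all tested compounds, cut at about 24% in these data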;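 further: cytokine-independent growth of Ba/F3 cells driven by EpoR plus mutant JAK2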
# KLF5 inhibitor = suppresses KLF5 promoter-driven expression; DLD-1 KLF5 promoter-luciferase reporter, luminescence; inhibition, % at 5 µM; actives 0.23% (n = 290,000); AID 1700;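 active means inhibition above a per-plate limit of that plate's mean compound inhibition plus 3 SD, cut at about 60% in these data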;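 further: higher means less KLF5 promoter-driven luciferase light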
# DNA FID counter = displaces DNA intercalator in HCV helicase counter-screen; actives 0.17% (n = 290,000); inhibition, % at 7.9 µM; AID 1845; DNA fluorescent intercalator displacement, fluorescence; in the data active means inhibition above about 37%;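 further: higher means more ethidium bromide displaced from hairpin DNA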
# BaF3 parental = counter-screen for JAK2V617F inhibitors: parental Ba/F3 viability inhibitors; CellTiter-Glo ATP luminescence; inhibition, % at 5.6 µM; actives 1.1% (n = 220,000);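 active means inhibition above a per-campaign cutoff, the mean inhibition of all tested compounds plus 3 SD, cut at about 27% in these data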
# IEC-6 tox-1 = counter-screen for KLF5 inhibitors: cytotoxicity in IEC-6 cells | IEC-6 cytotoxicity, luminescence viability | inhibition, % at 5 µM | actives 0.78% (n = 290,000)
# KLF5 inh confirm = confirmation of KLF5 inhibitors. actives 79% (n = 610). DLD-1 KLF5 promoter firefly luciferase reporter, luminescence. inhibition, % at 4 µM. AID 1834. shares compounds with KLF5 inhibitor;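 active means inhibition above a set limit taken from the earlier primary screen, cut at about 63% in these data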
# IEC-6 tox-2 = kills rat IEC-6 cells in KLF5 counter-screen. shares compounds with KLF5 inhibitor. IEC-6 rat intestinal cells, viability luminescence. inhibition, % at 4 µM. actives 56% (n = 610); in the data active means inhibition above about 23%;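 further: cells exposed to compounds for 48 hours before viability read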
# IEC-6 cytotox cf = confirmation of cytotoxic compounds in rat IEC-6 intestinal epithelial cells. inhibition, % at 5 µM. AID 1907. shares compounds with IEC-6 tox-1. IEC-6 rat intestinal epithelial viability, luminescence. actives 63% (n = 1,900)
# GPR7 antag cf = confirmation of human GPR7 antagonists; actives 52% (n = 2,400); shares compounds with GPR7 antag; GPR7-expressing cells, calcium fluorescence antagonist mode; inhibition, % at 4.4 µM; in the data active means inhibition above about 24%;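 further: stimulated with the GPR7 agonist NPW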
# MCHR1 antag = counter-screen for GPR7 antagonists: antagonists of human MCHR1; shares compounds with GPR7 antag; MCHR1-expressing cells, fluorescence antagonist assay; inhibition, % at 4.4 µM; actives 62% (n = 2,400); AID 2148
# Hits are given with their value; - = inactive; . = not tested or not shown. Sampled rows, rich in hits. Any-hit rate of the full collection: about 2.6%. Unless noted, no stated cut-off is given here; in the data, active means inhibition above about 22%; inactive means the rest.
SMILES,GPR7 antag,Ba/F3 V617F tox,KLF5 inhibitor,DNA FID counter,BaF3 parental,IEC-6 tox-1,IEC-6 cytotox cf,others
CC(=O)Nc1sc2c(c1-c1nc3ccccc3s1)CCN(C(C)C)C2,-,95,62,60,73,99,29,KLF5 inh confirm=62;IEC-6 tox-2=23
Cc1cc(NC(=O)Nc2ccc(F)c(Cl)c2)no1,-,-,-,-,-,-,.,
O=C(NCCCN1CCCC1=O)Nc1ccccc1F,-,.,-,-,.,-,.,
CCOC(=O)c1c(CSC(=N)N)n(-c2ccc(C)cc2)c2cc(Br)c(OC(C)=O)cc12,-,-,-,-,-,-,.,
C=C(C)COc1ccc(-c2n[nH]c(C)c2-c2ccc(OC)c(OC)c2)c(O)c1,-,78,63,-,76,75,49,KLF5 inh confirm=70;IEC-6 tox-2=28
CC(=O)Nc1ccc(C#Cc2ccc(NC(C)=O)cc2)cc1,-,-,-,-,-,-,.,
O=C(/C=C/c1ccco1)Nc1ccccn1,-,63,-,-,56,28,58,
COc1ccc(NC(=O)/C(Cl)=C(/Cl)S(=O)Cc2ccccc2Cl)cn1 (configuration not stated),40,102,107,-,103,102,86,KLF5 inh confirm=111;IEC-6 tox-2=63;GPR7 antag cf=76;MCHR1 antag=91
COc1ccc(/C=N/NC(=O)c2[nH]c3ccc(Br)cc3c2-c2ccccc2)cc1,-,96,82,-,93,73,83,KLF5 inh confirm=90;IEC-6 tox-2=86
Cc1cc(C)cc(C(=O)N2CC(=O)Nc3ccccc32)c1,-,78,-,-,82,89,57,
COc1ccc2c(c1)C(C)=CC(C)(C)N2S(=O)(=O)c1ccc(NC(C)=O)cc1,24,.,81,-,.,90,57,KLF5 inh confirm=88;IEC-6 tox-2=59;GPR7 antag cf=32;MCHR1 antag=44
N#CC(C#N)=C(Nc1ccc(F)cc1)SCc1cccc(Br)c1,-,-,65,-,-,30,41,KLF5 inh confirm=68;IEC-6 tox-2=28
CCn1cc(C(=O)NCC(OC)OC)c(=O)c2cc(S(=O)(=O)N3CCC(C)CC3)ccc21,-,.,-,-,.,31.7,24.8,
OCC1(CCOc2ccccc2)CCN(Cc2ccccc2C(F)(F)F)CC1,-,.,-,-,.,-,.,
COc1cccc(C(C(=O)NC2CCCC2)N(Cc2cccnc2)C(=O)Cc2cccs2)c1 (configuration not stated),-,.,-,-,.,-,.,
O=[N+]([O-])c1ccc(O)c(-c2cc(C(F)(F)F)nc(-c3ccccc3)n2)c1,44,.,82,-,.,-,.,KLF5 inh confirm=86;IEC-6 tox-2=41;GPR7 antag cf=72;MCHR1 antag=60
COc1ccccc1C1=NOC(COc2ccc3c(C)cc(=O)oc3c2)C1 (configuration not stated),-,75,71,-,78,83,57,KLF5 inh confirm=81;IEC-6 tox-2=61
Cc1cc(C)n(-c2nc3ccccc3c(=O)n2OCC#N)n1,-,.,-,-,.,86,52,
COc1ccc2c(c1OC)C(=O)N1C2SC(C)(C)[C@H]1C(=O)NC1CCCC1 (some centres not stated),-,.,-,-,.,-,.,
CC(=O)c1c(C)cc(C)c(CSc2nc(C)cc(=O)[nH]2)c1C,-,-,-,-,-,29.9,-,
CC(=O)Nc1ccc(S(=O)(=O)N(C)c2ccccc2)cc1,-,-,-,-,-,-,.,
CCOC(=O)C(C)Oc1cccc2c(=O)n(CC(=O)NCc3ccccc3)ccc12 (configuration not stated),22,73,63,-,76,82,58,KLF5 inh confirm=84;IEC-6 tox-2=58;GPR7 antag cf=-;MCHR1 antag=-
CCOC(=O)Cc1nnc(NC(=O)c2ccccc2OC)s1,-,-,-,-,-,-,.,
CCOC(=O)c1c(C)[nH]c(C(=O)N/N=C/c2ccc(OC)c(OC)c2)c1C,-,.,-,-,.,62,49,
Cc1nc2ccc([N+](=O)[O-])cc2c(=O)n1Cc1ccc(Br)cc1,-,.,-,-,.,-,.,
SMILES,GPR7 antag,Ba/F3 V617F tox,KLF5 inhibitor,DNA FID counter,BaF3 parental,IEC-6 tox-1,IEC-6 cytotox cf,others
CCS(=O)(=O)c1ncc(Cl)c(C(=O)Nc2ccc(S(=O)(=O)N(C)c3ccccc3)cc2)n1,61,.,85,-,.,101,28,KLF5 inh confirm=-;IEC-6 tox-2=-;GPR7 antag cf=96;MCHR1 antag=98
CCc1ccccc1N(C)C(=O)CCc1nc(-c2ccc(C)cc2)no1,-,-,-,-,-,-,.,
C=CCOc1ccc(C=Nc2ccc(OC)cc2)c(O)c1,-,-,-,-,-,-,.,
COc1cc(OC)c(C2=NOC(C(=O)NCc3cccs3)C2)cc1Cl (configuration not stated),-,-,-,-,-,42,41,
Oc1ccc(N=Nc2ccccc2C(F)(F)F)c2cccnc12,-,.,63,-,.,45,-,KLF5 inh confirm=86;IEC-6 tox-2=-
COC(=O)C1CCN(C(=O)c2cc(OC)c(OC)c(OC)c2)CC1,-,-,-,-,-,-,.,
CCCC(=O)Nc1nc(C)c(-c2csc(Nc3cc(OC)ccc3OC)n2)s1,-,-,-,-,-,-,.,
COC(=O)c1[nH]c2c(c1C)C(=O)CC(c1ccccc1)C2 (configuration not stated),-,74,72,-,75,87,64,KLF5 inh confirm=88;IEC-6 tox-2=72
Cc1cc(=O)oc(C)c1C(=O)NNC(=O)C1(C)CC1Br (configuration not stated),-,-,-,-,-,-,.,
COCCn1nc2cc(C(=O)NCC34CC5CC(CC(C5)C3)C4)ccc2c1OC,-,-,-,-,-,-,.,
O=CN(/C=C1\Sc2ccccc2C1=O)Cc1ccccc1,-,-,-,-,-,-,.,
O=C1CCCN1c1ccc(S(=O)(=O)Nc2ccc3c(c2)OCCO3)cc1,-,82,78,-,73,79,50,KLF5 inh confirm=70;IEC-6 tox-2=41
CCOn1c(-n2nc(C)cc2C)nc2ccccc2c1=O,-,-,-,-,-,-,.,
O=C(Nc1ccc2nc3n(c(=O)c2c1)CCCCC3)c1c(F)ccc([N+](=O)[O-])c1F,-,.,62,-,.,92,32,KLF5 inh confirm=-;IEC-6 tox-2=-
C/C=C/COC(=O)c1[nH]c2c(c1C)C(=O)CC(c1ccc(N(C)C)cc1)C2 (configuration not stated),-,-,-,-,-,-,.,
CCC(CC)C(=O)c1c[nH]c(C(=O)NN)c1,-,-,-,-,-,29.8,-,
O=C(CCC(=O)OCCCC(F)(F)C(F)(F)F)NC1CCCCC1,-,-,-,-,-,-,.,
Cc1ccc(S(=O)(=O)N2CCC(C(=O)N[C@@H](C)C(=O)Nc3ccc(F)cc3)CC2)cc1,-,.,-,-,.,-,.,
COc1cc(-c2c(-c3cc(OC)c(OC)c(OC)c3)noc2C)ccc1F,-,.,79,-,.,98,71,KLF5 inh confirm=88;IEC-6 tox-2=74
Cc1ccc(C)c(N2CCN(C(=S)Nc3ccc4nc(N5CCOCC5)cc(C)c4c3)CC2)c1,-,-,-,-,-,-,.,
O=S(=O)(c1ccc(N2CCC(c3ccc(Cl)cc3)=N2)cc1)N(CCO)CCO,-,-,-,-,-,-,.,
O=C(C/C=N\OCc1ccc([N+](=O)[O-])cc1)Nc1ccccc1,-,-,-,-,-,-,.,
COc1ccc(N/N=C/c2c(C(=O)O)ccc3ccccc23)cc1,-,35,73,-,40,41,36,KLF5 inh confirm=91;IEC-6 tox-2=-

# Screening data from PubChem BioAssay.
